The panel holds about 83,000 compounds, 20% with a hit somewhere; the sample as a whole holds those more often.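 Testing used 96-well plates and a 48-hour single-concentration exposure. Example: -40 means 40% of the starting cells died.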 A number with no mark means an inactive call. Calls of active or inactive are those of the source. The calls were made as follows: active = growth percent below 10; inactive = the rest.

The values that follow come from PubChem BioAssay (NCI).

For this test, the system named is HCT-116 colon. Briefly: NCI-60 one-dose screen, 48 h (100 = growth as untreated, 0 = no growth, -100 = all killed). Conditions: 10 µM unless noted.
`CCN1C(=O)N(CC)C2SC(N/N=C/c3cccs3)=NC21` (centres undefined): the growth was 3.01% (active).

In the case of `O=C1NC(=O)/C(=C/c2ccc(OCc3cc4ccccc4nc3Cl)cc2)S1`, the growth is 98.1%. For the molecule `O=C(NNc1nc2cc(F)c(F)cc2n2cccc12)c1ccncn1`, the growth is 20.4%.

As to `C#C[C@]1(O)CC[C@H]2[C@@H]3CC=C4c5sc(Nc6nc(C)cc(OC)n6)nc5CC[C@]4(C)[C@H]3CC[C@@]21C`, the growth is 42.7%. Turning to `CCNC(=O)Oc1ccc(/C(=C(/C)c2ccc(Cl)cc2)c2ccc(OCCN3CCCC3)cc2)cc1`, the growth was 53.1%. Turning to `O=C(NNc1nc2cc(F)c(F)cc2n2cccc12)c1cccnn1`, the growth was 8.91% (active). `O=C(O)CNS(=O)(=O)c1ccc(Oc2ccc(S(=O)(=O)NCC(=O)O)cc2)cc1`: the growth is 103%. Consider `Cc1cc(NS(=O)(=O)c2ccc(-c3cnc(C4CC4)o3)cc2)ccc1I`, for which the growth is 28.3%. Consider `COc1ccc(C(=O)c2c(N)c(C#N)cn2-c2cccc(OC)c2)cc1`, for which the growth is 16.8%. Next, `COc1ccc(CCN2C(=O)CSC2=S)cc1OC`: 99.6%; `Cc1ccc(/C=C/CC(=O)Nc2ccc(C(=O)Nc3ccc(F)cc3N)cc2)cn1`: 39%; `O=C(NNc1nc2cc(F)cc(F)c2n2cccc12)c1ccncn1`: 18.6%. With `C[C@H]1[C@H](C)CC[C@]2(COC(=O)c3cccnc3)CC[C@]3(C)C(=CC[C@@H]4[C@@]5(C)CCCNC(C)(C)[C@@H]5CC[C@]43C)[C@H]12`, the growth is 33.5%. On to `Fc1ccccc1/C=C(/C1=NCCN1)n1cnc2ccccc21`, for which the growth was 98.7%.
